These results are taken from PubChem BioAssay.

This experiment can be described thus: probe aNOTCH2 binding on compound microarray – biochemical, small-molecule microarray, 635/667 nm fluorescence, primary screen (AID 1121).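 Note: score merges feature fluorescence read at 667 nm with its signal to noise.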 The note with it: higher = more signal.
On to `O=C(O)C1=CC[C@H]2C(=O)N(c3ccccc3)C(=O)[C@@H]12`, for which the composite z-score is -0.0216. Compound `CCc1cccc(NC(=O)O[C@H]2[C@H](OC(=O)Nc3ccccc3-c3ccccc3)[C@H](OC(=O)Nc3ccccc3-c3ccccc3)[C@@H](OC)O[C@@H]2CO)c1` had a composite z-score of -0.0273.

In the case of `C=C(COC)/C(=C/C[C@@H](OC(C)=O)c1cccc(OCCO)c1)c1cnc2ccccc2c1`, the composite z-score is -0.084. As for `Cc1ccc(S[C@]2(C(=O)NCc3ccccc3)CC(=O)N(Cc3ccccc3C(F)(F)F)[C@@H]2c2ccc(CO)cc2I)cc1`, the composite z-score is -0.0417. Take `COCCOC(=O)N1C(=O)[C@@]2(c3cc(C#CC4(O)CCCCCC4)ccc31)[C@H](C(N)=O)[C@H]1C(=O)O[C@H](c3ccccc3)[C@H](c3ccccc3)N1[C@@H]2c1ccc(OCCO)cc1`: the composite z-score is -0.118. The compound `COc1c(C)cc(-c2cc3c(c(CCc4ccccc4)n2)[Si](C(C)C)(C(C)C)O[C@H]3c2ccccc2)cc1C` came in with a composite z-score of -0.14. Compound `COC(=O)[C@@]1(Cc2ccc(F)cc2)[C@H]2c3cc(C(=O)N(C)C)n(Cc4cccc5ccccc45)c3C[C@H]2CN1C(=O)c1ccccc1` registered a composite z-score of 0.168. To `CC(C)C[C@@H]1NC(=O)[C@@H]2C[C@H](C(=O)NCCCCCNC(=O)CS)[C@H](c3ccc(O)cc3)N2C1=O` belongs -0.104.

Compound `C=C[C@@H](CO)NS(=O)(=O)c1ccc(Br)cc1` yielded a composite z-score of -0.17.

For the compound `COC(=O)[C@@]1(Cc2ccc(F)cc2)[C@H]2c3cc(C(=O)N(C)C)n(CCF)c3C[C@H]2CN1C(=O)c1ccccc1`, the composite z-score amounted to 0.057. The compound `COC(=O)[C@@]1(Cc2ccccc2)[C@H]2c3cc(C(=O)N(C)C)n(Cc4nc5ccccc5[nH]4)c3C[C@H]2CN1C(=O)c1ccccc1` had a composite z-score of 0.0576. `C=C(C(=O)CC[C@@H](OC(=O)c1ccccc1-c1ccccc1C(=O)O)c1ccc(OCCO)cc1)C(C)C` registered a composite z-score of -0.0876.

In turn, `COCCOC(=O)N1C(=O)[C@@]2(c3cc(C#CCCO)ccc31)[C@H](C(=O)N1CCN(c3ncccn3)CC1)[C@H]1C(=O)O[C@H](c3ccccc3)[C@H](c3ccccc3)N1[C@@H]2c1ccc(OCCO)cc1` displayed a composite z-score of -0.0817. The compound `O=C1OC[C@@H](c2ccccc2)n2cc(/C=C/c3ccccc3)cc21` came in with a composite z-score of -0.149. To `CCOC(=O)C[C@H]1[C@H](OC(=O)c2cc3ccccc3oc2=O)[C@@H](NC(=O)Cc2ccc(OC)cc2)c2cc(OCCCO)ccc2N1C(=O)Cc1ccc(OC)cc1` belongs -0.162. In turn, `C=CCN1C(=O)[C@@]2(O[C@@H](CCO)[C@H]([Si](C)(C)c3ccc(OC)cc3)[C@H]2C)c2cc(N3CCCCC3=O)ccc21` gave a composite z-score of -0.108. `COc1ccc(CCNC(=O)[C@@]2(C)c3ccccc3C(=O)N(Cc3ccc(OC(F)(F)F)cc3)[C@H]2c2ccc(CO)cc2)cc1` yielded a composite z-score of -0.163. In turn, `COC(=O)[C@@]1(Cc2ccccc2)[C@H]2c3cc(C(=O)N(C)C)n(CCF)c3C[C@H]2CN1C(=O)c1ccccc1` returned a composite z-score of 0.334. In the case of `COc1ccc(NN2C(C(O)c3ccc(F)cc3)C=CC3C(=O)N(C4CCCCC4)C(=O)C32)cc1` (stereo not given) it was -0.0161; in that of `COC(=O)[C@@]1(Cc2ccc(F)cc2)[C@H]2c3cc(C(=O)N(C)C)n(Cc4ccsc4Br)c3C[C@H]2CN1C(=O)c1ccccc1`, 1.08. `COc1ccc(NN2C(C(O)c3ccccc3)C=CC3C(=O)N(C4CCCCC4)C(=O)C32)cc1` (stereo not given) registered a composite z-score of -0.0047.

As to `C=CC[C@H](OC(=O)Nc1ccc(SC)cc1)c1ccc(O)c(F)c1`, the composite z-score is -0.168. In turn, `CO[C@H]1O[C@H](CO)[C@@H](OC(=O)CCc2ccccc2)[C@@H]2OC(=O)[C@@H](Cc3ccc4ccccc4c3)C/C=C/C[C@H](Cc3ccc4ccccc4c3)C(=O)O[C@@H]12` showed a composite z-score of -0.172. Turning to `COC(=O)[C@H](Cc1ccccc1)N1CC(C)(OC)O[C@@H](Cc2ccccc2)[C@H]1/C=C/C1CC1` (stereo not given in full), the composite z-score was -0.108. To `C[C@H]1C2[C@H](Cc3ccccc3)NC(=O)[C@]23C(=O)N[C@@H](Cc2ccccc2)C(=O)N2CCC[C@H]2C(=O)NC/C=C/CC/C=C/C3[C@@H]2O[C@]12C` (stereo not given in full) belongs -0.159; to `C=C(C(=O)CC[C@@H](OC(=O)c1ccccc1-c1ccccc1C(=O)O)c1cccc(OCCO)c1)C(C)C`, -0.0402. `C=C(CCCC)C(=O)CC[C@H](OC(=O)c1ccccc1-c1ccccc1C(=O)O)c1cccc(OCCO)c1`: the composite z-score is -0.126. As to `C=C(CCCC)/C(=C/C[C@@H](OC(C)=O)c1cccc(OCCO)c1)c1cc(C(=O)OC)ccc1OC`, the composite z-score was -0.168. For `CCCCCN1CC=CC23O[C@@H]4/C=C\CCCOC(=O)C4[C@H]2C(=O)N(CCO)[C@@H]3C1=O` (stereo not given in full), the composite z-score is -0.14.

With `O=C1NC(=O)C2C1C=CC(C(O)C1CCCCC1)N2Nc1ccccn1` (stereo not given), the composite z-score was -0.0422. In the case of `COC(=O)C1(CC(C)C)C=C2C(=C(C)C(=O)C2C)CN1` (stereo not given), the composite z-score was 0.175. As for `Cc1ccc(N2C(=O)c3ccccc3[C@@H](C(=O)NCCN3CCOCC3)[C@@H]2c2ccc(CO)cc2)nc1`, the composite z-score is -0.162. `COCCOC(=O)N1C(=O)[C@@]2(c3cc(C#CCNC(N)=O)ccc31)[C@H](c1ccc(O)cc1)N1[C@H](c3ccccc3)[C@H](c3ccccc3)OC(=O)[C@H]1[C@@H]2C(=O)N1CCc2cc(OC)c(OC)cc2C1` showed a composite z-score of -0.0928.

`O=C(NC1CC1)[C@@H]1c2ccccc2C(=O)N(C2CCCCC2)[C@H]1c1ccc(CO)cc1` had a composite z-score of -0.136.

`COc1ccc([Si](C)(C)[C@@H]2[C@@H](CC(=O)N(CCO)Cc3ccccc3)O[C@]3(C(=O)N(Cc4cccc(I)c4)c4ccccc43)[C@H]2C)cc1` returned a composite z-score of -0.0576.
